According to ChEMBL document CHEMBL3988442, “University of Dundee, Small-Polar-MMV Screening Library” (2021):
Screen size: about 48,000 compounds; about 13,000 (27%) showed an effect of 50% or more. This is one part of the list.

Tested on: Wolbachia pipientis
Experiment: Anti-Wolbachia Cell-Based Screen
Format: functional
Set-up: scale not given: in the data most compounds retested in dose-response had high values
Conditions: 5 µM

| Compound | Percent Effect [%] |
| --- | --- |
| CCCN1CCC(N2CCC(Cn3cc(C4CC4)nn3)CC2)CC1 | -14.8 |
| Cc1cccc(CN2C[C@@H]3CN(C(=O)C4CCOC4)C[C@@H]3C2=O)c1 (stereo partly drawn) | 100.9 |
| CCOCCC(=O)NCC(C)c1ccsc1 (stereo not drawn) | 1.929 |
| CN1CC(=O)N(c2cccc(F)c2)CC12CCN(Cc1ccco1)C2 (stereo not drawn) | -8.082 |
| CCOc1ccc(C#N)cc1NCC(=O)OC | 115.5 |
| CCCc1nnc(N2CCN(C3CCCC3)CC2)o1 | -0.2431 |
| Cn1cc(CN2CCC3(CCC(C(=O)NCC4CC4)C3)CC2)cn1.O=C(O)C(F)(F)F (stereo not drawn) | 38.61 |
| CCc1ccsc1C(=O)N1CCN(C(=O)c2ccc(C)o2)CC1 | -4.902 |
| Cc1nnsc1C(=O)N1CCN(C(=O)C2CCC2)[C@@H]2CS(=O)(=O)C[C@@H]21 | 2.369 |
| COc1ccc(S(=O)(=O)N2CCn3nc(C)nc3C2)cc1C | -5.027 |
| O=C1CC(C(=O)Nc2nnc(-c3ccccn3)[nH]2)c2ccccc2N1 (stereo not drawn) | -11.02 |
| Cc1nc(NS(=O)(=O)c2ccc(F)c(Br)c2)no1 | -14.77 |
| Cc1nc2c(c(=O)n1C)CN(C(=O)C1CCCN(CC(N)=O)C1)C2 (stereo not drawn) | -6.994 |
| Cc1nc(CN2C[C@@H]3CN(C(=O)NC(C)C)C[C@@H]3C2=O)cs1.O=C(O)C(F)(F)F | 4.242 |
| O=C(c1ccco1)N1Cc2cnn(CC3CC3)c2C(COCC2CC2)C1 (stereo not drawn) | 105.1 |
| COc1ccccc1-c1cc(C(=O)N(C)C)c2cnn(C)c2n1 | 108 |
| COc1ncccc1C(=O)N1CCN(C(=O)Cc2ccccn2)CC1 | 10.82 |
| O=C(c1ccc2[nH]cnc2c1)N1CCC(Oc2cccnc2)CC1 | -0.01073 |
| CC(C)NC(=O)[C@@H]1CC[C@@H]2[C@@H](CCN2Cc2ccc3ccccc3n2)O1.O=C(O)C(F)(F)F | -12.2 |
| CC1(C(N)=O)CN(CC2CCC2)CCO1 (stereo not drawn) | 100.1 |
| O=C(NCCN1CCOCC1)c1cc(-c2ccc3c(c2)CCO3)n[nH]1 | 2.601 |
| Cc1ccc(C(NC(=O)CC2CCN(C(C)C)CC2)C(=O)O)cc1 (stereo not drawn) | -11.69 |
| NCCSc1nccc(-c2cnc(C3CC3)nc2-c2ccco2)n1 | 112.5 |
| CC(NC(=O)Nc1cccnc1N1CCCC1)c1ccccn1 (stereo not drawn) | 9.094 |
| CCc1cc(C(=O)N2CCCn3nc(CCC(=O)O)cc3C2)cs1 | -7.139 |

| Compound | Percent Effect [%] |
| --- | --- |
| CCn1c(CN(C)C)nnc1C1CCN(Cc2ccc(Cl)c(F)c2)CC1 | -16.98 |
| CC(C)NC(=O)NCc1ccc(C(=O)NC(C)Cn2cccn2)cc1 (stereo not drawn) | 146.4 |
| O=C(CN1CCOc2ccc(Cl)cc21)NCCCn1ccnc1 | 9.044 |
| Cn1c(Cn2cccn2)nnc1C1CCCN(c2ccncc2)C1 (stereo not drawn) | -11.32 |
| Cc1ccc(C)c(OCc2cc(C(=O)N(C)Cc3cnn(C)c3)no2)c1 | -13.61 |
| CN(C)c1ncc(NC(=O)N2CCC(CN3CCCC3)C2)cn1 (stereo not drawn) | 8.781 |
| O=C(Cc1ccsc1)N1CCN(CC2CC2)c2ncccc2C1.O=C(O)C(F)(F)F | -24.66 |
| N#Cc1cccc(C(=O)N2CC(c3nc(-c4cccnc4)no3)C2)c1 | 18.62 |
| Cc1oncc1C(=O)N1CC[C@H]2[C@@H]1CCC(=O)N2CC1CCOCC1 | 95.19 |
| CCn1cnnc1CN(C)C(=O)c1cc(COc2cccc(F)c2)[nH]n1 | -21.78 |
| CNC(=O)[C@@H]1C[C@H]2CN(C(=O)c3ccco3)C[C@H]2N1C.O=C(O)C(F)(F)F | -16.64 |
| O=C(COc1ccccc1)N1C[C@@H]2COC[C@]2(COc2cccnc2)C1.O=C(O)C(F)(F)F | 107.1 |
| COCCN1CCC(CNC(=O)C2(C#N)CCCC2)CC1 | -6.048 |
| COc1ccc(C(=O)N2CCC(Nc3ccc(C)nn3)CC2)c(F)c1 | -2.664 |
| Cn1cc(CNc2ccc(F)c(N3CCCS3(=O)=O)c2)cn1 | -4.512 |
| CSc1ncccc1C(=O)NC(C)c1cccc(N2CCOC2=O)c1 (stereo not drawn) | 5.443 |
| Cc1occc1C(=O)N1CCC2(CC1)CN(Cc1nccs1)CCO2.O=C(O)C(F)(F)F | -1.97 |
| O=C1NCCCCC1NC(=O)C1(c2cccc(C(F)(F)F)c2)CC1 (stereo not drawn) | -27.01 |
| Cc1ccc(CN2CCCC3(CCN(Cc4ccc(C)o4)C3)C2)o1 (stereo not drawn) | 14.2 |
| CCOC(=O)CCC(=O)N1CCC(CSCc2ccco2)CC1 | -5.481 |
| Cc1nc2ccccc2nc1CN1CCn2nc(CCC(=O)O)cc2C1 | 11.39 |
| COCc1c(Br)cccc1NC(=O)CC(F)(F)F | -8.675 |
| Cc1nn(C)c(N2CCOCC2)c1CNCc1ccnn1C | 142.8 |
| CC(C)c1ccc(-n2ncc(C(=O)NCC3COC(C)(C)O3)c2N)cc1 (stereo not drawn) | 161.1 |
| CN(Cc1cccc(OC(F)(F)F)c1)C(=O)c1ccncc1F | 3.384 |

| Compound | Percent Effect [%] |
| --- | --- |
| Cn1cccc1C(=O)N1CCCCC1c1[nH]ncc1S(C)(=O)=O (stereo not drawn) | 102.3 |
| OCc1c(Cl)ncn1-c1ccc(F)cc1 | 124.8 |
| Cc1n[nH]c(C)c1-c1c(C#N)c(N)nc2c1CCc1[nH]ccc1-2 | 9.181 |
| CCS(=O)(=O)N1CCC2(CC1)CN(C(=O)N(C)C)Cc1ccccc12 | -41.7 |
| CCN(Cc1cnn(C)c1)S(=O)(=O)N1CCCC1c1ccco1 (stereo not drawn) | 12.89 |
| CCN(C)c1ccc(CNC(=O)c2cc(C(N)=O)cs2)cc1F | -17.75 |
| O=C(NCc1ccccc1)N1CCc2ncnc(NC3CC3)c2CC1 | 108.7 |
| COc1ccc(CNC(=O)C2(C#N)CCCC2)cc1 | -22.34 |
| COCCN(Cc1ccncc1)C(=O)CCSCc1ccc(F)cc1 | -3.369 |
| CN(Cc1cc2ccccc2o1)S(C)(=O)=O | -18.47 |
| CC(C)N(Cc1nc2c(cnn2C)c(=O)[nH]1)c1ccccc1 | -5.677 |
| Cc1nc(C)n(CC2CCCN2CCCc2ccccc2)n1 (stereo not drawn) | -4.599 |
| O=C(O)C(F)(F)F.O=C1CC(c2ccncc2)C2(CCN(C(=O)c3cccc(F)c3)CC2)N1 (stereo not drawn) | 8.556 |
| CNC(=O)[C@H]1C[C@@H]2CN(Cc3ccc(C)cc3)C[C@H]1O2.O=C(O)C(F)(F)F | 103.7 |
| Cn1ncnc1-c1ccnc(N2CCC(C(O)c3cccs3)CC2)n1 (stereo not drawn) | -11.63 |
| Cc1nc(C2CCCN(C(=O)Cn3ccccc3=O)C2)no1 (stereo not drawn) | -7.453 |
| CC(C)N1CCc2c(c(COc3cncnc3)nn2CC2CC2)C1.O=C(O)C(F)(F)F | -1.489 |
| CCC(=O)Nc1ccccc1Sc1nc(Br)nn1C | 107.5 |
| O=C(c1cc2c([nH]c1=O)CCC2)N1CCCCCC1c1ccncc1 (stereo not drawn) | 23.88 |
| N[C@H]1CN(C(=O)c2ccccc2Oc2ccccc2)C[C@@H]1C1CC1 | -0.964 |
| CCN(C)c1ncnc2c1CCN(C(=O)COC)CC2.O=C(O)C(F)(F)F | -4.529 |
| Cc1ccc(NC2CCN(C(=O)CCc3cscn3)CC2)nn1 | 118.6 |
| CC(C)c1nnc2n1CC(CNCc1ccncc1)CC2 (stereo not drawn) | -13.6 |
| Cc1noc(-c2cccnc2N(C)Cc2cc(C)on2)n1 | 2.996 |
| O=C(O)C(F)(F)F.O=C1CCC2(CCN(c3ncc(F)cn3)CC2)N1Cc1ccncc1 | -48.93 |

| Compound | Percent Effect [%] |
| --- | --- |
| F[C@@H]1CN(Cc2nccs2)C[C@@H]1OCc1nc2cnccc2[nH]1 | 1.083 |
| O=C(c1ccc(OCC2CC2)nc1)N1CCCC(n2cncn2)C1 (stereo not drawn) | -8.592 |
| CC(C)Oc1cc(N2CCC(C(N)=O)CC2)nc(N)n1 | 11.1 |
| CCS(=O)(=O)N1CCOC2(CCCN(c3ccccn3)C2)C1.O=C(O)C(F)(F)F (stereo not drawn) | -10.79 |
| CCn1ccnc1C1CCN(c2ncnc3ccsc23)CC1 | -4.66 |
| Cc1cc(C2CCCN2C(=O)NCc2cccnc2OC(C)C)on1 (stereo not drawn) | 10.48 |
| Cc1nn(C)cc1CN1CCC(c2ncc(Cl)cc2S(C)(=O)=O)CC1 | 110.1 |
| Cc1ncc(CN2CCOCC2)c2cc(C(=O)c3ccc(Br)cc3)oc12.Cl | 126.2 |
| CC(C)C(=O)NCc1ccc(-n2cncn2)nc1 | -6.912 |
| CCc1cnc(CN2CCOC(c3nc(C)n[nH]3)C2)o1 (stereo not drawn) | -1.85 |
| COc1ccnc(N(C)Cc2csc(C)n2)n1 | -11.41 |
| CN(Cc1ccc(F)cc1)CC1(O)CCCN(CC(C)(C)C)C1=O (stereo not drawn) | 55.08 |
| COc1ccc(CN2CCN(CC3CC3)[C@@H]3CS(=O)(=O)C[C@@H]32)cc1C | 20.23 |
| CCc1cnc(CNC(=O)NC2CC(C)(C)OC2(C)C)s1 (stereo not drawn) | 0.9333 |
| CN1CCCCC12Cc1ccccc1CN(C(=O)c1ccccc1)C2 (stereo not drawn) | 117.9 |
| N#Cc1nccnc1N1CCC(Cc2ccccc2)C1 (stereo not drawn) | -1.044 |
| O=C1NCC(c2ccc(F)cc2)Cc2[nH]c(CCN3CCCC3)nc21 (stereo not drawn) | 95.37 |
| CCCN(Cc1cccnc1)C(=O)C1CCN(Cc2ccco2)CC1 | 2.103 |
| COc1cccc(S(=O)(=O)N2CCC(O)(CN(C)C)C2)c1 (stereo not drawn) | -4.6 |
| NC(=O)C1(c2cnccn2)CCCN1Cc1ccncc1 (stereo not drawn) | 100.7 |
| O=C(Cc1ccc2c(c1)OCCO2)N1CCCC(n2cncn2)C1 (stereo not drawn) | 8.803 |
| Cc1nc(CN2CCCN(C(=O)CCc3ccco3)CC2)cs1 | 136.5 |
| O=C(O)c1cc(S(=O)(=O)Nc2ccc(F)cc2F)cc2c1OCCO2 | 104.7 |
